# The supplement of paper PMC6522484
# ± gives the standard deviation of the averaged measurements.
# Experiments:
# [1] = tested on: DLD1; assay: cell viability (CellTiter-Glo) relative to plate median (fraction of plate median); higher = more viable cells; conditions: 5 µM; treatment time 24 h; reporter: 7TFP
# Outline: (§1)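 Two independent replicates were averaged for each reported value. Library compounds were applied at a final 5 µM for 24 h to colorectal cancer cell lines stably expressing lentiviral TCF/Wnt firefly luciferase reporters. Firefly luciferase or CellTiterGlo luminescence from each well was normalised to the plate median.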
# [2] = tested on: HCT116; assay: as above; conditions: 5 µM; treatment time 24 h; reporter: TCF4/Wnt
# Outline: as §1
# [3] = tested on: SW480; assay: as above; conditions: 5 µM; treatment time 24 h; reporter: 7TFP
# Outline: as §1
# [4] = tested on: DLD1; assay: TCF/Wnt firefly luciferase reporter signal relative to plate median (fraction of plate median); higher = higher Wnt reporter signal; conditions: 5 µM; treatment time 24 h; reporter: 7TFP
# Outline: as §1
# [5] = tested on: SW480; assay: as above; conditions: 5 µM; treatment time 24 h; reporter: 7TFP
# Outline: as §1
SMILES,cell viability [1],cell viability [2],cell viability [3],TCF/Wnt firefly luciferase reporter signal [4],TCF/Wnt firefly luciferase reporter signal [5]
CC1=C(/C=C/C(C)=C/C=C/C(C)=C/C=C/C=C(C)/C=C/C=C(C)/C=C/C2=C(C)CCCC2(C)C)C(C)(C)CCC1 [beta-CAROTENE],0.966 ± 0.0042,1 ± 0.064,0.984 ± 0.0014,0.932 ± 0.018,0.983 ± 0.052
Cc1ccc(C)c(OCCCC(C)(C)C(=O)O)c1,0.985 ± 0.092,0.986 ± 0.034,1.01 ± 0.015,1.015 ± 0.0071,1.06 ± 0.05
N=C(N)c1ccc(OCCCCCOc2ccc(C(=N)N)cc2)cc1,0.93 ± 0.21,0.9365 ± 0.0078,1.01 ± 0.014,1.035 ± 0.0071,0.795 ± 0.013
